The results in this text go back to the supplement of paper PMC6555819.

The test system of the experiment is PXR homodimer (NR concentration 270 nM). Kind of experiment: PBM binding z-score (relative to random genomic background probes); higher = stronger binding; sequences stand for … in GC…GCGATTGACAGCGTAGAATGAAGG
The procedure, abridged:
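Binding z-scores were set against random background probes. The data came from custom Agilent 4×180K protein-binding microarrays carrying double-stranded probes with 34-nt variable regions, incubated 1 h with ligand-free nuclear receptor dimers. Partner-specific antibodies detected binding, and scanned fluorescence was regression-normalized.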
GCGACTAGGGCATCAGCAGGTTACCATAACTTAA: the PBM binding z-score was -0.519. In turn, GATACAGTGTCAAGGCCAGAGTACGCGTATTGAT had a PBM binding z-score of 0.246.

GCGACTGGGGCATCAGCAGGTTTCCATAACTTAA: the PBM binding z-score is -0.0807. The result for CCGACTGGGGCATAAGGTTACCCTAAGCCAGCCC reads -0.708. The result for AATACAGGGTCATCGTAGGCCAGCGTACGCACAG reads 0.406; that for GCGACTGGGGCATCAGCAGATTACCATAACTTAA, -0.328; that for GGACCGAGGGCAAAGTTGATAGCATCTGTCGACG, -0.387. With CGGACTAGGTCATTGACAGGACAGTGAATAGTAA the figure was 0.0677; with CGTCAAAGTTTAACTAAGGTAACGTAAAGCACGC, 0.928; with ATATGTAGGTTAGCTGGGGTCATACAGACTAGGC, 3.07.

Sequence GCGGCTAGGTCAACTGATGGTCAGCTAAAGCTCG returned a PBM binding z-score of -0.666. As for CAGCCTAGGTCATGGCCAGTATAGGAGGAACGTT, the PBM binding z-score is -0.702. With CCTAGTTGGTCAAGGCCACACACGCTATAGGTAC the figure was 1.6. CCTTACGGGTCAACGTTATAGCACGGGTGGTACG displayed a PBM binding z-score of -0.188.

In the case of TCTTGTAGATCAAACAGGTTAAGAAAGCCTGAGT, the PBM binding z-score turned out to be 0.338. With CCTAGTTGGTCAGGAGGTCACACTCCGGATATGA the figure was 1.2; with TCTAGCAGGCGAGAGGGTCACTCAAGAGGTACGG, -0.472; with CGAACGAGGGCATGAGTTGATAGCGAATGCCGAT, -0.235. On to TCATATAGGTAAAAGGTGAAAGTAGGTGTGGTAA, for which the PBM binding z-score came out at 0.728. With ACAGACAGGTGAGTGAAGGTAGCTCAGCTGGACG the figure was -0.525; with CAAACTAGGTCACAGAGGTCAAAGACCGTGCGTA, 10.2; with TGTCAAAGTTCAAAGGTAACGGAAGTATCCACAC, 3.74. With CATTACGGGTCACGAGGTTATAGCACGACGAGCG the figure was 0.703; with ATCTCTAGGTAAAGTTCAGTTAAAGATCGATAGA, 1.72; with CCTACGGGGCCATTCAGAGGTCATTGATCATATG, 4.64.

In turn, AGAATGAGGTTAATATCAGGGAAACAGAATACAT had a PBM binding z-score of 0.575. With CCGACTGGGCCAAGGTCATTGATCAGTCAAAGCA the figure was 0.921. With CCTCAGAGGACAGAAGGTCAGAGCTGTCCGCTTT the figure was -0.179; with CGAACTAGGTCATCCAGGAAAGTGAATACATTGA, 0.128.

As to ACTATTAGTTGAGACGAGTGCAACCGATAGGTTG, the PBM binding z-score amounted to 0.737. The result for GCTTACGGGTCAAAGGTTATAGCGTGAATAGAAT reads 0.264; that for ACTATTAGTTGACTTAGGGCAACCGGTACGACGC, 0.564; that for AGATTGAGGTTATACGTAGATCAGGGAAGAAAGT, 0.75.

CCTACTAGGTCAATGGTCAGCTAAAGCAGCTCGC registered a PBM binding z-score of 0.377.

In the case of ATCTGTAGGTAACAAGTTCAGTGAAAGAGAGGAC, the PBM binding z-score is 0.906. The result for CAAACTAGGTCAACAGGTCAAAGTCCGCTTCCCG reads 1.23; that for TCTCGGAGGACACGAAAGGTTAGAGCTCGACATC, -0.519. With GCTTGTATATCAAGGTTAAGAAAGACTAAGCTAA the figure was -0.223; with TCCGCTAGGTCAACGATGGTCAGCTAATCTGCTA, -0.762; with CCTATGAGTTGACCATAAGGGCAACCGAAGCTCG, 0.421.
